High-throughput results as filed in PubChem BioAssay.
Rows were chosen to be rich in hits. Some 6.2% of all compounds tested hit in one or more screens of this group.
ATXN2 expr inh = ATXN2 expression inhibition; HEK-293 ATXN2-luciferase reporter, luminescence, 24 h; Potency, µM (series often up to 57 µM), actives largely listed as inhibitors; hit rate 0.72% among 360,000; AID 1745845; further: nearly all actives have a fitted effect of over 55% in size
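qHTS (up to 57 uM final) was run with 24 h compound exposure of reporter cells at 37 °C. Each well was multiplexed: SteadyGlo luminescence measured ATXN2-luciferase expression after a fluorogenic Gly-Phe-AFC viability readout (25 uM final).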
HT1080NT lethal = kills 2HG-producing HT-1080-NT fibrosarcoma cells; HT-1080-NT fibrosarcoma viability, CellTiter-Glo ATP luminescence, 48 h; Potency, µM (titrated, usually from 46.1 µM), actives largely listed as cytotoxic; hit rate 1.6% among 360,000; AID 686970;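 further: NT is the 2HG producing partner of a matched IDH1 knockdown line; nearly all actives have a fitted effect of over 55% in size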
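Viability of the 2HG-overproducing fibrosarcoma line after 48 hours of compound exposure at 37 degrees C was determined by luminescence with CellTiter-Glo, and concentration-effect curves were then fitted and categorized.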
HT1080 IDH1KD tx = toxicity to HT-1080 IDH1 knockdown cells (counter line); Potency, µM (highest dose often 46.1 µM), actives largely listed as cytotoxic; AID 686971; HT-1080 IDH1 knockdown viability, ATP luminescence, 48 h; hit rate 2% among 360,000
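CellTiter-Glo luminescence after 48 h compound exposure at 37 degrees C of IDH1-knockdown HT-1080 cells in 5% FBS RPMI. %Activity scaled between DMSO wells and cell-free media wells, with curves fitted and assigned curve classes.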
KB-V1 cytotox = KB-V1 MDR subline cytotoxicity; KB-V1 MDR cells viability, CellTiter-Glo, 72 h; Potency, µM (highest dose often 46.1 µM), most hits filed as cytotoxic; hit rate 3.4% among 400,000; further: nearly all actives have a fitted effect of over 60% in size
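Cytotoxicity via CellTiter-Glo luminescence after 72 h compound exposure at 37 degrees C. Cells: drug-selected KB-V1 line, DMEM phenol-red free plus 10% FBS. Compounds tested at multiple concentrations; normalized data fitted to concentration-effect curves.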
KB-3-1 cytotox = kills parental KB-3-1 adenocarcinoma cells; KB-3-1 viability, CellTiter-Glo ATP luminescence, 72 h; Potency, µM (highest dose often 46.1 µM), hits mostly cytotoxic; hit rate 1.4% among 400,000; further: nearly all actives have a fitted effect of over 60% in size
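KB-3-1 parental drug-naive adenocarcinoma cells in DMEM/10% FBS, incubated 72 h at 37 C with pin-transferred compounds across a concentration series. Viability by CellTiter-Glo luminescence; concentration-response curves fitted after normalization.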
S2 tox = cell viability loss in ATXN counter-screen; hit rate 0.49% among 400,000; Potency, µM (top dose mostly 56.7 µM), most hits filed as cytotoxic; S2 cells (HEK-293 line with an ATXN2-luciferase reporter) viability, CellTiter-Fluor protease fluorescence, 24 h; further: nearly all actives have a fitted effect of over 40% in size
A number is an active result. The call rests on the fitted dose curve; in most records, active means well fitted curve in the direction sought with a large enough effect; inconclusive means small, poorly fitted or top-dose-only effect, or another doubt; inactive means no such curve, though single readings can be large; an effect the other way counts as inactive or inconclusive.

How did COc1cc(C)c(C(=O)CC(=O)c2c(C)cc(OC)cc2C)c(C)c1 do in these assays?
ATXN2 expr inh: 25µM; HT1080NT lethal: inactive; HT1080 IDH1KD tx: inconclusive; KB-V1 cytotox: inactive; KB-3-1 cytotox: inactive; S2 tox: inactive

How did CC(=Nc1ccccc1)C1=C(O)C(Cc2ccccc2)NC1=O (stereo not given) do in these assays?
ATXN2 expr inh: inactive; HT1080NT lethal: 0.581µM; HT1080 IDH1KD tx: inconclusive; KB-V1 cytotox: inactive; KB-3-1 cytotox: 0.0065µM; S2 tox: inconclusive

Results for COC(=O)CCC(=O)NC(=S)Nc1sc(C)c(C)c1C(N)=O ?
ATXN2 expr inh: inactive; HT1080NT lethal: inconclusive; HT1080 IDH1KD tx: 0.33µM; KB-V1 cytotox: 1.6µM; KB-3-1 cytotox: 0.65µM; S2 tox: inconclusive

What do the screens show for `Cn1c(C(=O)N2CCCC(C(=O)NCCCSC3CCCCC3)C2)cc2sccc21` (stereo not given)?
ATXN2 expr inh: inactive; HT1080NT lethal: inactive; HT1080 IDH1KD tx: inactive; KB-V1 cytotox: 8.2µM; KB-3-1 cytotox: inactive; S2 tox: inactive

How did COC(=O)c1sccc1NC(=O)Cc1ccc(OC)c(OC)c1 do in these assays?
ATXN2 expr inh: inactive; HT1080NT lethal: inactive; HT1080 IDH1KD tx: inactive; KB-V1 cytotox: inactive; KB-3-1 cytotox: inactive; S2 tox: inactive

How did CCCc1cc(NCc2ccccn2)n2nc(C)c(-c3ccccc3)c2n1 do in these assays?
ATXN2 expr inh: 10µM; HT1080NT lethal: inactive; HT1080 IDH1KD tx: inconclusive; KB-V1 cytotox: inactive; KB-3-1 cytotox: inconclusive; S2 tox: inconclusive

How did Cc1ccc(-c2nc3n(n2)Cc2ccccc2-3)cc1 do in these assays?
ATXN2 expr inh: inactive; HT1080NT lethal: inconclusive; HT1080 IDH1KD tx: inconclusive; KB-V1 cytotox: inconclusive; KB-3-1 cytotox: inactive; S2 tox: inactive

How did COc1ccc(-c2cn3c(C)c(C(=O)NC(C)(C)C)sc3n2)cc1 do in these assays?
ATXN2 expr inh: inactive; HT1080NT lethal: inactive; HT1080 IDH1KD tx: inactive; KB-V1 cytotox: inactive; KB-3-1 cytotox: inactive; S2 tox: inconclusive

Results for COCCn1c(COc2ccc(OC)cc2)nc2ccccc21 ?
ATXN2 expr inh: inactive; HT1080NT lethal: inactive; HT1080 IDH1KD tx: inactive; KB-V1 cytotox: 8.2µM; KB-3-1 cytotox: inactive; S2 tox: inactive

What do the screens show for `COc1ccc(-c2noc(C3CCCN(S(=O)(=O)c4cccc(Cl)c4C)C3)n2)cc1OC` (stereo not given)?
ATXN2 expr inh: inactive; HT1080NT lethal: inactive; HT1080 IDH1KD tx: inactive; KB-V1 cytotox: 18µM; KB-3-1 cytotox: inactive; S2 tox: inactive

What do the screens show for `Cn1cccc1/C=C1\SC(=Nc2ccccc2)NC1=O`?
HT1080NT lethal: inconclusive; HT1080 IDH1KD tx: 5.17µM; KB-V1 cytotox: 2.59µM; KB-3-1 cytotox: 2.31µM; S2 tox: inconclusive

Results for CCOC(=O)C1CCN(C(=O)c2cccc(N3C(=O)NC4CC3(C)Oc3ccc(C)cc34)c2)CC1 (stereo not given) ?
ATXN2 expr inh: inactive; HT1080NT lethal: inactive; HT1080 IDH1KD tx: inactive; KB-V1 cytotox: inactive; KB-3-1 cytotox: inactive; S2 tox: inactive

What do the screens show for `O=C(Nc1ccccc1)c1cccc(NC(=O)c2ccco2)c1`?
ATXN2 expr inh: inactive; HT1080NT lethal: inactive; HT1080 IDH1KD tx: inactive; KB-V1 cytotox: inconclusive; KB-3-1 cytotox: inactive; S2 tox: inactive

What do the screens show for `COc1ccc(C(=O)Nc2ncc(C)s2)cc1S(=O)(=O)N1CCOCC1`?
ATXN2 expr inh: inactive; HT1080NT lethal: inactive; HT1080 IDH1KD tx: inactive; KB-V1 cytotox: inconclusive; KB-3-1 cytotox: inconclusive; S2 tox: inactive

What do the screens show for `Cc1ccc(CCNC(=O)C2CCN(c3nnc(C)c4c(C)n(-c5ccccc5)nc34)CC2)cc1`?
KB-V1 cytotox: inactive; KB-3-1 cytotox: inactive

What do the screens show for `COC(=O)C1=C(c2ccccc2)c2ccccc2S(=O)(=O)N1CC(=O)Nc1ccc(OC)cc1OC`?
ATXN2 expr inh: inactive; KB-V1 cytotox: inactive; KB-3-1 cytotox: inactive; S2 tox: inactive

What do the screens show for `COc1cccc(NC(=O)C(=O)N2CCOCC2)c1`?
ATXN2 expr inh: inactive; HT1080NT lethal: inactive; HT1080 IDH1KD tx: inactive; KB-V1 cytotox: inactive; KB-3-1 cytotox: inactive; S2 tox: inactive

Results for CCOc1ccccc1NC(=O)CSc1ccc2nnc(CCNS(=O)(=O)c3ccccc3)n2n1 ?
KB-V1 cytotox: inactive; KB-3-1 cytotox: inactive
